Results taken from ChEMBL document CHEMBL3988442, “University of Dundee, Small-Polar-MMV Screening Library” (2021).

target: AMP-activated protein kinase, AMPK (Homo sapiens) (UniProt P54646+O43741+P54619+Q9UGJ0+Q9Y478+Q13131+Q9UGI9); test: AMP-dependent Kinase enzyme assay. An in vitro enzyme assay that detects ADP turnover that is directly proportional to AMPK activity. This uses naive AMPK that is activated during the assay with MK-8722; type: functional; design: scale not given: direction of the effect not stated beside the values; conditions: 30 µM

Row | SMILES | Percent Effect [%]
1 | CCc1nc(CSc2nnc(N)n2C2CC2)no1 | 7.62
2 | COc1ccc(C)nc1NC(=O)CCc1c(C)nn(C)c1C | -7.06
3 | COc1ccc(C(=O)N2C[C@@H](O)[C@H](NCCc3ncccc3C)C2)cc1 | -1.16
4 | COc1ccc(CC2(CO)CCN(c3cc(C#N)ccn3)CC2)cc1 | 112
5 | Cn1ncnc1NCc1ccc(F)cc1 | -10.9
6 | O=C1OCCN1Cc1nc(C2(c3ccc(F)cc3)CCOC2)no1 (centres undefined) | 8.23
7 | CN(C)c1ncccc1CNC(=O)CCNc1ncccn1 | -6.85
8 | O=C1CCC2(CCOC2)CN1Cc1nncn1CCc1ccccc1 (centres undefined) | 14.2
9 | CCCn1cc(CN2CCOCC2c2[nH]ncc2C)cn1 (centres undefined) | 14.3
10 | O=C(Nc1ccccc1OCCc1ccccn1)N1CCOCC1 | 10.6
11 | COc1cc2c(cc1OC)CN(C(=O)NCC1CCCO1)CC2 (centres undefined) | -8.87
12 | O=C(COc1cc(Cl)cc(Cl)c1)NCc1nncn1C1CC1 | -6.22
13 | FC(F)(F)c1nc(NC2CCc3ncnn3C2)c2ccccc2n1 (centres undefined) | -0.0839
14 | CCCc1cc(C(=O)NC(COC)c2ccnn2C)no1 (centres undefined) | -16.8
15 | O=C(Cn1cccnc1=O)NCc1cccnc1OCC(F)(F)F | 0.146
16 | COc1cccc(-c2ncc(CN3CC[C@H](CO)[C@@H](O)C3)s2)c1 | -0.478
17 | Cn1cc(S(=O)(=O)NCc2ccsc2)cn1 | -0.312
18 | COc1ccc(CN(C)[C@@H]2COC[C@H]2c2ccc(F)cc2)c(OC)c1 | 10.5
19 | CC1(C)COCCN1C(=O)Cc1cc(Cl)c2c(c1)OCCO2 | 10.7
20 | COCCN1C(=O)[C@H]2CC[C@@H]1CN(S(=O)(=O)c1cccc(Cl)c1)C2 | 27.4

Row | SMILES | Percent Effect [%]
21 | O=C(CCN1CCCO1)N1CC[C@@H](CNC(=O)N2CCCC2)[C@H](O)C1 | -5.68
22 | Cc1ccc(OCC(=O)N2CCOCC(O)(CN3CCCC3)C2)cc1C (centres undefined) | 8.56
23 | CSCCN1CCC(NC(=O)c2cccc(C3CCCNC3)c2)CC1 (centres undefined) | -2.91
24 | CC(C)CNC(=O)c1[nH]nc(C2CC2)c1Br | -2.23
25 | CN(C(=O)C1CCN(Cc2cnc3ccccn23)CC1)c1ccccc1 | -0.957
26 | COc1ccc(CN(C)Cc2c(C)noc2C)c(Br)c1OC | 2.55
27 | COC(=O)NCC(=O)NC1(C)CCc2ccccc2C1 (centres undefined) | 12.8
28 | Cc1cc(=O)n(CCNC(=O)c2ccccc2Cl)cn1 | -4.73
29 | C[S+]([O-])c1cccc(NC(=O)N[C@H](CCO)c2ccccc2)c1 (some centres undefined) | -2.38
30 | CCc1ncc2c(n1)CN(c1cc(N3CCN(C)CC3)nc(N)n1)C2 | -137
31 | O=C(NCc1ccc(-n2cncn2)nc1)c1cnccn1 | -5.91
32 | Cc1csc(CCNC(=O)N2CCC(NC(=O)OC(C)(C)C)CC2)n1 | -1.4
33 | CCC(Nc1ccc(CCN2CCOCC2)cc1)C(N)=O (centres undefined) | -3.46
34 | COc1cccc(CN(C)C(C)C(=O)Nc2nc(C)c(C)s2)c1 (centres undefined) | 5.13
35 | CCS(=O)(=O)N1CCN(C(C)c2ncc(-c3ccccc3)o2)CC1 (centres undefined) | -3.96
36 | Cc1n[nH]c(C)c1NC(=O)NCc1cc[nH]n1 | -7.26
37 | CC(C)c1nc2n(n1)CC(NCc1cc3ccccc3o1)CC2 (centres undefined) | 0.664
38 | Cc1cc(CN(C)C(=O)CNS(=O)(=O)c2cccs2)no1 | 7.18
39 | CC(C)N(C)S(=O)(=O)c1ccc2c(c1)CCN(C(=O)c1cscn1)C2 | -3.43
